Bioassay records from PubChem.
Tau fibril FP: tau fibrillization inhibition (FP). P10636. K18 P301L tau heparin fibrillization, Alexa594 FP, 6 h. Potency, µM (titrated, usually from 57.7 µM), for inactives: at the top dose activity, negative = inhibition, most hits filed as inhibitors. hit rate 0.39% among 280,000; also: potency is read from the fitted curve at half-maximal effect; nearly all actives have a fitted effect of over 55% in size
Target sequence (P10636 561-689 P618L limits assumed): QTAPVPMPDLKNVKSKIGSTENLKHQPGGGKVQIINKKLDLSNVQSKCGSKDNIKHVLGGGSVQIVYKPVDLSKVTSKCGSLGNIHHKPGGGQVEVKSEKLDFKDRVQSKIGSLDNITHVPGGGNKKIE
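Quantitative HTS format: compounds meet 15 uM recombinant K18 P301L tau and Alexa 594-tau tracer in 100 mM sodium acetate pH 7; 20 uM heparin triggers fibrillization at 37 C over 6 hr; FP gives the signal.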
Tau fluor cs: counter-screen for tau fibril formation inhibitors. tau K18 P301L Alexa594 fluorescence, heparin fibrillization. hit rate 0.93% among 280,000. Potency, µM (titrated, usually from 57.7 µM), for the others: top-dose activity change, negative = decrease. AID 1463; also: potency is read from the fitted curve at half-maximal effect; nearly all actives have a fitted effect of over 55% in size
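Human tau K18 P301L (15 uM unlabeled, 0.24 uM Alexa 594-labeled) in 100 mM sodium acetate pH 7 with 20 uM heparin, 6 hr at 37 C. ThT 30 uM added, 1 hr ambient; Alexa 594 FP and total fluorescence read at 555/632 nm.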
Sfp PPTase inh: inhibitors of Bacillus subtilis Sfp phosphopantetheinyl transferase | Q9F4F7 | Biochemical Sfp PPTase activity, qHTS | Potency, µM, for inactives: largest response in the series, negative = inhibition, most hits filed as inhibitors | hit rate 3.5% among 310,000 | AID 1490;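 also: the enzyme is Sfp with the accession as filed and its product quenches rhodamine fluorescence; potency is read from the fitted curve at half-maximal effect; 0% = enzyme reaction without inhibitor and -100% = no enzyme wells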
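Reaction rates are the 30-min fluorescence difference (ex 525, em 598 nm) in wells containing 15 nM Sfp, 5 uM rhodamine-CoA and 12.5 uM BHQ-2-YbbR at pH 7.6 with 10 mM MgCl2.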
FBPA coupling cs: inhibits coupling enzyme system, counter-screen for aldolase hits | coupling enzyme system counterscreen, AmpLite Red fluorescence | activity change, negative = inhibition, % at 58.2 µM, hits read low | hit rate 0.67% among 290,000; in the data active = activity change below about -30%
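Compounds tested against the coupling enzymes alone at 57.5 uM final; readout was AmpLite Red fluorescence (525/598 nm) after 20 min at RT.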
Tau fibril ThT: inhibitors of human tau fibril formation, thioflavin T binding; P10636; recombinant tau K18 P301L (four-repeat tau fragment), heparin-induced fibrillization, ThT fluorescence; Potency, µM (top dose mostly 57.4 µM), for inactives: at the highest dose activity, negative = inhibition, hits mostly inhibitors; hit rate 2.1% among 270,000; AID 1460; also: potency is read from the fitted curve at half-maximal effect; nearly all actives have a fitted effect of over 55% in size
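Recombinant human tau K18 fragment […] carrying P301L, 15 uM unlabeled plus 0.24 uM Alexa 594-labeled, was fibrillized with 20 uM heparin in 100 mM sodium acetate pH 7 for 6 hr at 37 C; 30 uM ThT fluorescence read after 1 hr.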
KDM4E inh: blocks human JMJD2E demethylase activity | B2RXH2 | JMJD2E catalytic domain, FDH-coupled NADH fluorescence (FDH is formaldehyde dehydrogenase) | Potency, µM (top dose mostly 57.1 µM), without a hit: at the top dose activity change, negative = inhibition, hits mostly inhibitors | hit rate 1.6% among 230,000 | AID 2147; active = well fitted inhibition curve with a large enough effect, not every such curve was filed as active; inconclusive = small, poorly fitted or top-dose-only effect, or another doubt; inactive = no such curve, though single readings can be large or run the other way;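 also: potency is read from the fitted curve at half-maximal effect; 0% = wells with enzyme and -100% = buffer wells without enzyme; nearly all actives have a fitted effect of over 50% in size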
Target sequence (B2RXH2 1-337 limits assumed): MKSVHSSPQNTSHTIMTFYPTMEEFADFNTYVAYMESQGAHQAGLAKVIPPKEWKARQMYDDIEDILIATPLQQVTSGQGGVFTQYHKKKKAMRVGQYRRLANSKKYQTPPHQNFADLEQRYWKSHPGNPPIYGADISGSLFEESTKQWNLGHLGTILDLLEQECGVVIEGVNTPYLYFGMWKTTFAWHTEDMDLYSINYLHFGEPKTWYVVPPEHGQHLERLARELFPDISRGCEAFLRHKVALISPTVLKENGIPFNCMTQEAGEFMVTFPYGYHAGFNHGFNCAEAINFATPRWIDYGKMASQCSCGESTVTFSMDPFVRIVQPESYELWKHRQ
The depositor's hits bear a star; [ ] = dose if it differs, or a comment. The list is not random: actives were taken first. Their share in the collection is about 5.3%. Unless noted, calls follow the shape of the dose curve; as a rule, active = well fitted curve in the direction sought with a large enough effect; inconclusive = small, poorly fitted or top-dose-only effect, or another doubt; inactive = no such curve, though single readings can be large; an effect the other way counts as inactive or inconclusive. Unless noted, % is scaled to controls: 0 for no effect and ±100 for the full control effect.

For CCOC(=O)c1sc(=S)n(-c2ccccc2)c1SC the results were Tau fibril FP -3.3%, Tau fluor cs -21.2%, Sfp PPTase inh -12.2%, FBPA coupling cs -0.2, Tau fibril ThT -17.7% and KDM4E inh 0.1%.
`O=C(O)CCSC1CC(=O)N(c2ccccc2)C1=O` (centres undefined) gave Sfp PPTase inh 9.4% and FBPA coupling cs 1.5.
Screening Cn1c(=O)c2c(nc(N3CCOCC3)n2Cc2cccc(Br)c2)n(C)c1=O returned Tau fibril FP -5.5%, Tau fluor cs -23.5% and Tau fibril ThT -14.1%.
C=CCSc1nc2c(c(=O)[nH]c(=O)n2C)n1C/C=C(/C)Cl was read as Tau fibril FP -0.9%, Tau fluor cs 6.8%, Sfp PPTase inh -5.0%, FBPA coupling cs 0.7, Tau fibril ThT -0.2% and KDM4E inh 0.0%.
Screening CCN1CCC2(CC1)N=C(c1ccc(F)cc1)C(=S)N2 returned Tau fibril FP 4.9%, Tau fluor cs -5.5%, Sfp PPTase inh 22.4µM*, FBPA coupling cs -1.3, Tau fibril ThT -15.6% and KDM4E inh inconclusive.
For CNC(=O)[C@H]1O[C@@H](n2cnc3c(N)ncnc32)[C@H](O)[C@H]1O the results were Tau fibril FP 9.4%, Tau fluor cs 2.8%, Tau fibril ThT -0.2% and KDM4E inh -0.9%.
Cc1ccc(-c2nc3ncccn3c2Nc2ccc3c(c2)OCCO3)o1 was read as Tau fibril FP 8.4%, Tau fluor cs -16.0%, Sfp PPTase inh 44.7µM*, FBPA coupling cs 0.9, Tau fibril ThT inconclusive and KDM4E inh -8.9%.
For COc1ccc(/C=C/C(=O)c2cc(O)ccc2O)cc1 the results were Tau fibril FP inconclusive, Tau fluor cs 14.1µM*[quencher], Sfp PPTase inh -40.0%, FBPA coupling cs 0.2, Tau fibril ThT 14.1µM* and KDM4E inh inconclusive.
Screening O=C(/C=C/c1ccco1)Nc1ccccc1C(=O)O returned Tau fibril FP -15.6%, Tau fluor cs -3.4%, Sfp PPTase inh 17.8µM*, FBPA coupling cs -12.5, Tau fibril ThT inconclusive and KDM4E inh inconclusive.
`Cc1cc(C)n2nc(-c3ccsc3-n3c(C)ccc3C)cc2n1` gave Tau fibril FP -0.7%, Tau fluor cs -14.3%, Sfp PPTase inh 50.1µM*, FBPA coupling cs 0.1, Tau fibril ThT inconclusive and KDM4E inh -20.4%.
Screening CCOC(=O)c1cc(C)n(CC2CCC(C(=O)Nc3ccccc3OC)CC2)c1C (centres undefined) returned Tau fibril FP 8.3%, Tau fluor cs -6.7% and Tau fibril ThT -2.6%.
`Oc1csc(Cc2nc(-c3ccc4ccccc4c3)cs2)n1` gave Tau fibril FP 3.7%, Tau fluor cs 12.6µM*[quencher], Sfp PPTase inh -8.9%, FBPA coupling cs -0.2, Tau fibril ThT 3.55µM* and KDM4E inh -10.9%.
Screening C[C@@]12C=Cc3occc3C1CC[C@@]13C[C@@H](CCC12)[C@@](O)(CO)C3 (some centres undefined) returned Tau fibril FP 10µM*, Tau fluor cs inconclusive, Sfp PPTase inh -27.7%, FBPA coupling cs 1.9 and Tau fibril ThT 11.2µM*.
Screening C[C@H](C(=O)OCO/N=[N+](\[O-])N1CCCC1)c1cccc2ccccc12 returned Sfp PPTase inh 56.2µM* and FBPA coupling cs -18.6.
CCOC(=O)c1cc(-c2ccccc2)sc1N was read as Tau fibril FP 12.2%, Tau fluor cs inconclusive, Sfp PPTase inh 22.4µM*, FBPA coupling cs 0.3, Tau fibril ThT inconclusive and KDM4E inh -6.3%.
Screening Cc1ccc(C)c(NC(=O)CSc2ccc(-c3ccco3)nn2)c1 returned Tau fibril FP -10.4%, Tau fluor cs -21.3%, Sfp PPTase inh 14.1µM*, FBPA coupling cs 2.4, Tau fibril ThT inconclusive and KDM4E inh 10.4%.
`NS(=O)(=O)c1ccc(NC(=S)N2CCN(Cc3ccc(Cl)c(Cl)c3)CC2)cc1` gave Tau fibril FP -1.2%, Tau fluor cs -16.9%, Sfp PPTase inh 21.3%, FBPA coupling cs 0.5, Tau fibril ThT -4.2% and KDM4E inh 10.6%.
Screening CCOC(=O)CSc1nc(C)cc(C)n1 returned Tau fibril FP -4.8%, Tau fluor cs -11.0%, Sfp PPTase inh -3.4%, FBPA coupling cs 0.9, Tau fibril ThT -8.5% and KDM4E inh 2.3%.
FC(F)(F)c1ccccc1-c1nccc(-n2ccnc2)n1 was read as Sfp PPTase inh inconclusive and FBPA coupling cs -7.2.
Screening CCC(=O)N1c2ccccc2NC2=C(C(=O)CC(c3ccco3)C2)C1c1ccco1 (centres undefined) returned Tau fibril FP 5.3%, Tau fluor cs 1.6%, Sfp PPTase inh -21.0%, FBPA coupling cs 0.4, Tau fibril ThT -8.0% and KDM4E inh -26.5%.
`CCOC(=O)c1ccc(N2C(=O)c3[nH]nc(-c4ccc(OC)cc4)c3C2c2cccc(O)c2)cc1` (centres undefined) gave Tau fibril FP 15.8µM*, Tau fluor cs inconclusive and Tau fibril ThT inconclusive.
O=C(/C=C/c1ccco1)c1ccc(O)cc1 was read as Tau fibril FP -9.9%, Tau fluor cs -13.9%, Sfp PPTase inh 22.4µM*, FBPA coupling cs 1.9, Tau fibril ThT inconclusive and KDM4E inh inconclusive.
`O=C(N/N=C1/C[C@@H](O)[C@@H](O)[C@@H]2[C@@H]3C(=O)N(c4cccc(Oc5ccccc5)c4)C(=O)[C@H]3CC[C@H]12)OCc1ccccc1` gave Tau fibril FP inconclusive, Tau fluor cs -26.2%[11.6 µM], Sfp PPTase inh 10.7%, FBPA coupling cs 1.4 and Tau fibril ThT -17.1%[11.5 µM].
Screening COc1ccc(CN2CCN(C(=O)c3cccnc3)CC2)cc1Br returned Tau fibril FP -3.8%, Tau fluor cs -7.2%, Sfp PPTase inh 79.4µM*, FBPA coupling cs 0.0, Tau fibril ThT -17.8% and KDM4E inh inconclusive.
O=C(Nc1ccccc1)C1Cc2ccccc2CN1C(=O)c1ccco1 (centres undefined) was read as Tau fibril FP -8.1%, Tau fluor cs -14.7%, Sfp PPTase inh inconclusive, FBPA coupling cs -0.8, Tau fibril ThT -21.9% and KDM4E inh 0.7%.
Screening CC1CCC2C(=O)N3C(CCC(C)[C@H]3c3ccccc3Br)C(=O)N2C1c1ccccc1Br (some centres undefined) returned Tau fibril FP -13.0%[11.6 µM], Tau fluor cs -1.9%[11.6 µM], Sfp PPTase inh -3.1%, FBPA coupling cs 7.3 and Tau fibril ThT 0.2%[11.5 µM].
`COCCNC(=O)CN(C(=O)CCC(=O)Nc1ccccn1)c1ccc(F)c(Cl)c1` gave Tau fibril FP 6.7%, Tau fluor cs inconclusive, Sfp PPTase inh 10.4%, FBPA coupling cs 1.6, Tau fibril ThT 6.31µM* and KDM4E inh 0.1%.
